15-hLO inh – qHTS Assay for Inhibitors of 15-hLO (15-human lipoxygenase); Polyunsaturated fatty acid lipoxygenase ALOX15 (Homo sapiens), P16050; purified 15hLO-1, xylenol orange hydroperoxide absorbance; Potency, µM (top dose mostly 57.1 µM), usual class: inhibitors; 74,000 compounds, 1.4% hits; note: nearly all actives have a fitted effect of over 55% in size
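Purified human 15hLO-1 (40 nM) in 25 mM Hepes pH 7.5, 0.01% Triton X-100, preincubated 15 min RT with compound, then 50 uM arachidonic acid for 6 min. Hydroperoxide read by ferrous/xylenol orange, 30 min; 573/405 nm absorbance ratio gave progress.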
Caspase-1 inhib – qHTS Assay for Allosteric/Competitive Inhibitors of Caspase-1; P29466; Caspase-1 enzyme, Ac-WEHD-AFC fluorogenic rate; Potency, µM (highest dose often 57.5 µM), hits mostly inhibitors; 75,000 compounds, 0.03% hits; AID 900, 2007
ALOX15B inhib – qHTS Assay for Inhibitors of 15-hLO-2 (15-human lipoxygenase 2). Polyunsaturated fatty acid lipoxygenase ALOX15B (Homo sapiens), O15296. purified 15hLO-2, xylenol orange hydroperoxide absorbance. Potency, µM (top dose mostly 57.1 µM), most hits filed as inhibitors. 110,000 compounds, 0.56% hits; note: nearly all actives have a fitted effect of over 60% in size
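Enzyme 50 nM, AA 45 uM, 25 mM Hepes pH 7.5 + 0.01% Triton X-100; cpd preinc 15 min RT, rxn 90 min RT; stop/detect with 200 uM XO + 300 uM Fe(II) in 50 mM H2SO4, 30 min; A573/A405.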
Caspase-7 inhib – qHTS Assay for Allosteric/Competitive Inhibitors of Caspase-7; Potency, µM (titrated, usually from 57.5 µM), actives largely listed as inhibitors; 75,000 compounds, 0.02% hits; recombinant caspase-7, Ac-DEVD-AFC fluorescence rate; P55210; active = well fitted inhibition curve with a large enough effect in the main read-out, with a control signal flat, not every such curve was filed as active; inconclusive = small, poorly fitted or top-dose-only effect, or a change in a side signal
Hsp90 Hop PPI – qHTS Assay for Disrupters of an Hsp90 Co-Chaperone Interaction; AlphaScreen TPR2A-His6 binding biotin-Hsp90 C-terminal peptide; 71,000 compounds, 0.44% hits; AID 595, 2007; Potency, µM (top dose mostly 57 µM); active = well fitted curve in either direction with a large enough effect; inconclusive = small, poorly fitted or top-dose-only effect, or another doubt
Tau filament bind – qHTS Assay for Tau Filament Binding; recombinant tau filaments, thioflavin S fluorescence, 15 h; filaments grown with octadecylsulfate alongside compound; 71,000 compounds, 2% hits; Potency, µM (series often up to 57.1 µM); Microtubule-associated protein tau (Homo sapiens), P10636;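 note: actives lower thioflavin S fluorescence by blocking filaments or displacing dye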
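Tau 2 uM in ThS buffer dispensed; compound added; 60 uM ODS added (finals 1 uM tau, 30 uM ODS); 15 h 37 C; fluor ex450/em510.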
Hits are given with their value; – = inactive; ? = inconclusive; · = not tested or not shown; ! = not active in a repeat; [ ] = remark or other dose. Only some compounds are listed: those with a hit (about 2.4% of all), similar ones and a draw of the others. Unless noted, calls come from the whole dose curve; as a rule, active = well fitted curve in the direction sought with a large enough effect; inconclusive = small, poorly fitted or top-dose-only effect, or another doubt; inactive = no such curve, though single readings can be large; an effect the other way counts as inactive or inconclusive.

SMILES	15-hLO inh	Caspase-1 inhib	ALOX15B inhib	Caspase-7 inhib	Hsp90 Hop PPI	Tau filament bind
Cc1sc2c(c1C)c(=O)n(-c1ccccc1)c1nnc(C)n21	3.2µM	–	–	–	·	·
CCOC(=O)c1c2ccc(OCC(=O)N/N=C/c3ccc(C)cc3)cc2n2ccccc12	·	·	15.8µM	·	·	·
COc1ccc2c(c1)Cc1cc(N=[N+]([O-])c3ccc4c(c3)Cc3cc(OC)ccc3-4)ccc1-2	4µM	–[11.5 µM]	?	–[11.5 µM]	–[11 µM]	3.2µM
COc1ccccc1CNc1ccc(C(=O)O)cc1	·	·	–	·	·	·
CCc1cc2cc3c(cc2nc1SCC(=O)Nc1cc(C)on1)OCO3	–	–	–	–	–	–
Cc1ccc(OCC(=O)NNC(=O)C2CCN(c3ncccn3)CC2)cc1	·	·	–	·	·	·
CCOC(=O)c1cccc(NC(=O)CSc2nnc(CNc3ccc(C)cc3)n2CC)c1	13µM	–	–	–	–	–
CN1CCN(C(=O)c2cnn3c(C(F)(F)F)cc(-c4ccc5c(c4)OCO5)nc23)CC1	–	–	–	–	–	–
NC(=S)NNc1cc(Cl)cc(Cl)c1	·	·	2.5µM	·	·	·
O=C(O)C1CC=CCC1C(=O)NC12CC3CC(CC(C3)C1)C2 (stereo not drawn)	–	–	–	–	–	–
COc1ccc(CNC(=O)C(C#N)c2nc3ccccc3nc2N2CCN(C)CC2)cc1 (stereo not drawn)	–	–	–	–	–	3.2µM
CCN1C(=O)[C@H]2[C@H]3[C@H](O)[C@H](O)C/C(=N/O[C@@H]4O[C@@H](COC(C)=O)[C@@H](OC(C)=O)[C@@H](OC(C)=O)[C@H]4OC(C)=O)[C@@H]3CC[C@@H]2C1=O	–[11.4 µM]	–[11.5 µM]	·	–[11.5 µM]	·	·
CC(=O)N1CCN(c2ccc(NCc3ccc(F)cc3)cc2)CC1	10µM	–	25.1µM	–	–	?
CCNC(=O)c1oc2c(c1C)C(=O)CC(C)(C)C2	·	·	–	·	·	·
COc1cc2c3c(c1)/C(=C1/SC(NC(C)=O)=NC1=O)C(=O)N3C(C)(C)C=C2C	–	·	?	?	25µM	–
C=CCOC(=O)c1sc(N2C(=O)c3oc4ccccc4c(=O)c3C2c2ccco2)nc1C (stereo not drawn)	–	–	·	–	–	10µM
COc1ccc(CNC(=O)C(C#N)c2nc3ccccc3nc2N2CCCC2)cc1 (stereo not drawn)	–	·	–	?	–	–
COc1ccc(NC(=O)NCCCN2CCCCC2C)cc1 (stereo not drawn)	–	–	–	–	–	–
CC(=O)N[C@@H](Cc1ccc(O)cc1)C(=O)O	·	·	–[0.0915 µM]	·	·	·
N#CC1=C2SCN(Cc3ccco3)CN2C(=O)CC1c1c(F)cccc1Cl (stereo not drawn)	?	?	?	–	–[2.3 µM]	–
CC/C=C\C/C=C\C/C=C\CCCCCCCC(=O)O	0.13µM	–	14µM!	–	–	–
O=C(NC(NCc1ccccc1)C(Cl)(Cl)Cl)c1cccnc1 (stereo not drawn)	·	·	–	·	·	·
O=C1CCCC2=C1C(c1ccco1)Nc1ccc3ccccc3c12 (stereo not drawn)	?	·	?	?	–	12.6µM
O=C(C1CCN(S(=O)(=O)c2cccnc2)CC1)N1CCN(c2cccc(Cl)c2)CC1	·	·	–	·	·	·
COc1cc(OC)cc(C(=O)Nc2ccccc2C(=O)N2CCCC2)c1	·	·	–	·	·	·
SMILES	15-hLO inh	Caspase-1 inhib	ALOX15B inhib	Caspase-7 inhib	Hsp90 Hop PPI	Tau filament bind
CCN1CCN(C(=O)c2cnn3c(C(F)F)cc(-c4ccc(C)cc4)nc23)CC1	–	–	–	–	–	20µM
COc1ccc(OC)c(CNc2ccc(F)c(Cl)c2)c1	·	·	–	·	·	·
CCOC(=O)C1=C(C)NC(SCC(=O)O)=C(C#N)C1c1ccco1 (stereo not drawn)	·	·	–	·	·	·
COc1ccc(-n2c(Cc3cccn3C)nnc2SCC(=O)N2CCCc3ccccc32)cc1	13µM	–	–	–	–	–
Cc1cc(C)n2nc(C(=O)Nc3ccc4c(c3)OCO4)nc2n1	–	–	–	–	–	31.6µM
CCOc1ccc2nc(NC(=O)C(CCSC)NS(=O)(=O)c3cccs3)sc2c1 (stereo not drawn)	16µM	–	–	–	–	–
COc1ccccc1N1CCN(CCn2c(=O)[nH]c3c([nH]c4ccccc43)c2=O)CC1	?	–	–	–	–	40µM
O=C1CSC(=S)N1/N=C\c1ccc(Cl)c([N+](=O)[O-])c1	–[11.4 µM]	–[11.5 µM]	–[11.4 µM]	–[11.5 µM]	–[11 µM]	3.98µM
CCOC(=O)c1cnn2c(C)cc(-c3ccccc3)nc12	–	–	–	–	–	–
C[C@@H]1COc2c(N3CCN(C)CC3)c(F)cc3c(=O)c(C(=O)O)cn1c23	–	–	–	–	–	?
Cc1cc(C(=O)N2CCN(c3ncccn3)CC2)c(C)o1	–	–	–	–	–	–
Clc1ccc(OCc2nnc3n2N=C(c2ccc4c(c2)OCCO4)CS3)c(Cl)c1	–	–	–	–	–	–
COc1ncc2nc(-c3ccccc3)c(=O)n(CCc3ccccc3)c2n1	–	·	–	?	–	–
COc1ccc(N2CCN(Cc3nc(-c4ccc(Cl)cc4Cl)no3)CC2)cc1	–	–	·	–	–	12.6µM
COC(=O)c1nn(-c2cccc(C(F)(F)F)c2)c(=O)cc1Sc1ccccn1	·	·	–	·	·	·
COc1ccc(NC(=O)N(Cc2cc3cc(OC)ccc3[nH]c2=O)CC2CCCO2)cc1 (stereo not drawn)	20µM	–	–	–	–	–
CCc1c(C)sc(NC(=O)c2cccs2)c1C(=O)OC(C)C	–	?	–	?	25.1µM	–
CSc1nc(-c2ccco2)nn1S(=O)(=O)c1ccc(C)cc1	25µM	–	·	–	–	–
COc1ccc(-c2c3c([nH]c(=S)c2C#N)CCC3)cc1	·	·	–[2.29 µM]	·	·	·
Cn1c(=O)n(-c2cccc(Cl)c2)c(=O)n1C	–	–	–	–	–	–
CC(C)[C@@H](CC(=O)N[C@@H]1CCCC[C@H]1C(=O)N[C@H](CC(=O)N[C@@H](CCC(=O)O)CC(=O)O)Cc1c[nH]c2ccccc12)NC(=O)C[C@H](Cc1c[nH]c2ccccc12)NC(=O)[C@@H]1CNCC[C@H]1N	·	·	·	·	16µM	–
O=C1c2ccccc2C(=O)N1Cc1cc(-c2ccccc2)no1	·	·	–[11.4 µM]	·	·	·
Cc1ccc(S(=O)(=O)N(CCCO)Cc2cc3c(C)ccc(C)c3[nH]c2=O)cc1	·	·	–	·	·	·
COc1cc(CNc2ccc3[nH]c(=O)[nH]c3c2)cc(Br)c1OCC(=O)NC(C)(C)C	·	·	–	·	·	·
COC(=O)c1ccc(O)c(Sc2cc(C(=O)OC)ccc2O)c1	15.8µM	–	?	–	–	–
COc1cccc(OC)c1C(=O)N1CC(C)OC(C)C1 (stereo not drawn)	–	–	–	–	–	–
Cc1cccc([C@H]2[C@@H]3C=CC(C)C[C@@H]3C(=O)N2Cc2ccccc2)c1 (stereo partly drawn)	·	·	–[0.0915 µM]	·	·	·
CCc1ccc(C2CC(c3ccccc3Cl)Nc3nc(N)nn32)cc1 (stereo not drawn)	–	–	–	–	–	20µM
